# Assay outcomes deposited in PubChem by National Center for Advancing Translational Sciences (NCATS).
# Gal4-VP16 FLuc: VP16 counterscreen qHTS for inhibitors of ROR gamma transcriptional activity | Drosophila S2 Gal4-VP16 UAS-luciferase, luminescence, 20 h | Potency, µM (highest dose often 53.6 µM), inactives show at the highest dose activity, negative = inhibition, most hits filed as inhibitors | actives 3.5% (n = 310,000);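 note: Gal4-VP16 expression switched on by copper sulfate through the metallothionein promoter; % is set by controls: 0 for no effect and ±100 for the full control effect; nearly all actives have a fitted effect of over 50% in size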
# RORgamma inh: qHTS for inhibitors of ROR gamma transcriptional activity. Nuclear receptor ROR-gamma (Mus musculus), P51450. Drosophila S2 Gal4-RORgamma UAS-luciferase reporter, 20 h. Potency, µM (titrated, usually from 53.6 µM), for the others: at the highest dose activity change, negative = inhibition, actives largely listed as inhibitors. actives 5.4% (n = 310,000). AID 2551, 2010; note: % is set by controls: 0 for no effect and ±100 for the full control effect; nearly all actives have a fitted effect of over 60% in size
# Target sequence (P51450 whole entry, looked up, the tested form may be a part): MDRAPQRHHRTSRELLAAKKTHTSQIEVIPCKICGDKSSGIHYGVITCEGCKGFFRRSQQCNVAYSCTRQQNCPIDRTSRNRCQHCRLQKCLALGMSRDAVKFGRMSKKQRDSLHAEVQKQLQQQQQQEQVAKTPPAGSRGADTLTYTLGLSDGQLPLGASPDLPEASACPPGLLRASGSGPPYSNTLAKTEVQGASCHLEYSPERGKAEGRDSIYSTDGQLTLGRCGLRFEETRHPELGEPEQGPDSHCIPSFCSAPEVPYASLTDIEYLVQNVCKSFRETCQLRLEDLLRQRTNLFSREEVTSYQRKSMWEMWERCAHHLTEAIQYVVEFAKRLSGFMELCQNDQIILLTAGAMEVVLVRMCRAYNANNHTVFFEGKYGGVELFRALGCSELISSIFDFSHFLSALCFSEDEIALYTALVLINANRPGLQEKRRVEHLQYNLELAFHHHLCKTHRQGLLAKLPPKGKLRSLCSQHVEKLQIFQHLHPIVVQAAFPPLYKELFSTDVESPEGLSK
#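 In this cell-based reporter format, copper sulfate (700 uM final) drives Gal4–ROR gamma fusion expression from a metallothionein promoter in Drosophila Schneider cells; compounds preincubated 1 hr, reporter read after 20 hr at ambient temperature.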
# ELG1 DNA repair: qHTS screen for small molecules that inhibit ELG1-dependent DNA repair in human embryonic kidney (HEK293T) cells expressing luciferase-tagged ELG1. Potency, µM (series often up to 46.1 µM), without a hit: at the top dose activity change, negative = inhibition, hits mostly inhibitors. AID 504467, 2011. HEK293T ELG1-luciferase reporter, luminescence, 16 h; DNA damage induced by 5-fluorouridine. actives 2.3% (n = 330,000); note: % is set by controls: 0 for no effect and ±100 for the full control effect; nearly all actives have a fitted effect of over 55% in size
#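 In this reporter screen, reduction of luminescence relative to DMSO vehicle indicated activity. Compounds and 5-fluorouridine were added together to 2,000 cells per well, incubated for 16 hr at 37 °C, then developed with ONE-Glo.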
# SW480 rereplic: A quantitative high throughput screen for small molecules that induce DNA re-replication in SW480 colon adenocarcinoma cells. SW480 DNA re-replication, Hoechst DNA content imaging, 48 h. Potency, µM (top dose mostly 46.1 µM), for inactives: at the highest dose re-replication activation, hits mostly activators. actives 1.8% (n = 340,000). AID 624297, 2012; note: % of control where 0% means no effect; nearly all actives have a fitted effect of over 55% in size
#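 Cells (250 per well) received 23 nL compound or DMSO by pin tool and were kept 48 hr at 37 C, 5% CO2. Nuclei were then stained with Hoechst for 40 min and scanned for DNA content.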
# MCF10A rereplic: A quantitative high throughput screen for small molecules that induce DNA re-replication in MCF 10a normal breast cells | MCF 10A DNA re-replication, Hoechst nuclear intensity, 48 h | Potency, µM (doses to about 46.1 µM), without a hit: at the highest dose activity, positive = re-replication, usual class: activators | actives 2.9% (n = 350,000) | AID 624296, 2012; note: % of control where 0% means no effect; nearly all actives have a fitted effect of over 50% in size
# An asterisk follows results filed as active; ? = inconclusive; · = no result given; [ ] = remark or other dose. Hits are enriched below; roughly 10% of the tested compounds scored in any of these assays. Calls come from the whole dose curve; as a rule, active = well fitted curve in the direction sought with a large enough effect; inconclusive = small, poorly fitted or top-dose-only effect, or another doubt; inactive = no such curve, though single readings can be large; an effect the other way counts as inactive or inconclusive. Potency is the fitted concentration of half-maximal effect.
SMILES,Gal4-VP16 FLuc,RORgamma inh,ELG1 DNA repair,SW480 rereplic,MCF10A rereplic
CCCN(CCC)c1nc(Cl)nc(NCCN2CCOCC2)n1,4.9%,-2.4%,23.1µM*,-4.1%,-3.5%
CCOC(=O)c1ccc(NC(=O)c2nc[nH]c2C(=O)NCCCNC(=O)c2[nH]cnc2C(=O)Nc2ccc(C(=O)OCC)cc2)cc1,·,·,?,-12.1%,0.8%
CC(C)CC(C(=O)OCC(=O)N1CCN(c2ccccc2)CC1)N1C(=O)c2ccccc2C1=O (stereo not given),·,·,·,-2.3%,1.0%
CCC(Sc1nc2cc(OC)c(OC)cc2c(=O)n1CCc1ccc(OC)c(OC)c1)C(=O)NCCOC (stereo not given),1.2%,8.2%,18.3µM*,?,22.4%
Cn1nnnc1Sc1ncnc2scc(-c3ccc([N+](=O)[O-])cc3)c12,·,·,7.3µM*,20.7%,2.59µM*
C=CCNC(=S)N/N=C/c1ccc(C(C)(C)C)cc1,0.562µM*,0.282µM*,?,?,8.8%
CC(C)c1ccc(-c2nc3ccccc3s2)cc1,2µM*,?,?,-4.8%,22.5%
COCCOC(=O)C1=C(C)N(Cc2ccccc2)C(=O)NC1c1cccc(OC)c1OC (stereo not given),-1.4%,?,-7.3%,-20.7%,-185.7%[0.0737 µM]
CC(NC(=O)c1ccccc1Br)C1CC2CCC1C2 (stereo not given),·,·,·,-0.3%,9.1%
Fc1ccc(/C=N/NC(=S)NCCc2ccccc2)cc1F,8.91µM*,7.08µM*,12.2%,-12.1%,-2.3%
CC(CCc1ccccc1)NC(=O)C1CCCN(c2nnc(-n3cccc3)s2)C1 (stereo not given),-5.9%,31.3%,?,2.0%,22.3%
CS(=O)(=O)c1nc(-c2ccccc2)cc(-c2ccccc2)c1C#N,?,10µM*,?,6.51µM*,2.91µM*
Cc1cc(NC(=O)c2cc(-c3cccs3)nc3ccccc23)no1,-9.9%,-31.9%,?,134.1%,?
Cc1cc(NC(=O)CSc2nc3c([nH]c4ccccc43)c(=O)n2-c2ccccc2F)no1,-10.5%,-15.2%,20.6µM*,2.7%,2.2%
C/C(=N\Nc1nc(Cl)c(Cl)cc1Cl)c1ccc(S(=O)(=O)NCc2ccco2)cc1,?,-37.7%,?,?,?
COc1ccc(/C=C2\SC(=NCc3ccccc3)NC2=O)cc1,-7.0%,42.9%,-16.6%,-6.7%,6.4%
O=C1C2C(C(=O)N1CCN1CCN(Cc3ccc([N+](=O)[O-])cc3)CC1)[C@H]1C=C[C@@H]2C1 (stereo not given in full),-5.5%,?,16.4µM*,-6.6%,7.8%
O=C(c1ccco1)N1CCN(c2ncnc3c2[nH]c2ccc(Cl)cc23)CC1,14.1µM*,3.2%,?,8.6%,?
O=C1CCC(c2ccc3c(c2)CCC3)=NN1,0.8%,25.3%,?,-4.0%,-12.9%
Cc1nc2nc(-c3ccc(F)cc3)cn2nc1C,?,?,?,-6.3%,-6.7%
CC(C)(C)OC(=O)C[C@H]1C/C=C\C[C@@H](CC(=O)N(CCO)Cc2ccccc2)C(=O)N2CCC[C@H]2COC1=O,·,·,23.1µM*,-1.1%,-0.4%
Cc1nn(-c2ccc(F)cc2)c(Cl)c1/C=C/C(=O)OCC(=O)Nc1ccc(F)cc1F,-27.7%,-58.7%,1.6%,0.9%,14.6µM*
COc1ccc(CCNc2ccc(N3C(=O)CC(C)C3=O)cc2[N+](=O)[O-])cc1OC (stereo not given),6.31µM*,-67.1%,3.66µM*,-6.1%,0.1%
CCOC(=O)Oc1c(OC)cc(C(=O)O[C@H]2C[C@H]3CN4CCc5c([nH]c6cc(OC)ccc56)[C@@H]4C[C@H]3[C@@H](C(=O)OC)[C@@H]2OC)cc1OC,-5.1%[17 µM],1.1%[2.98 µM],·,?,15.9%[20.6 µM]
O=C(CN1C(=O)S/C(=C\c2ccccc2Cl)C1=O)NCCCn1ccnc1,3.0%,-10.5%,?,-8.7%,-7.2%
SMILES,Gal4-VP16 FLuc,RORgamma inh,ELG1 DNA repair,SW480 rereplic,MCF10A rereplic
Cc1nc2c(nc1C)C(=O)c1ccccc1C2=O,·,·,·,13µM*,5.8µM*
COc1ccc(-c2ccc(-c3cc(=O)oc4cc(OC)c(OC)c(OC)c34)cc2)cc1,6.1%,19.7%,-6.3%,0.1%,0.7%
Cn1c(=O)[nH]c(=O)c2c1nc(CN1CCN(c3cccc(Cl)c3)CC1)n2CCCc1ccccc1,-0.7%,-3.1%,9.2µM*,-1.7%,-2.7%
COc1ccc(-n2cc(CN3CCCC3)c(-c3cccc(F)c3)n2)cc1,-3.0%,-14.9%,6.6%,16.4%,?
COc1ccc(C(=O)COC(=O)c2sccc2C)cc1OC,·,·,?,-2.4%,-0.5%
COc1cc(C2C3=C(Nc4ncnn42)c2ccccc2CC3)cc(OC)c1OC (stereo not given),1.5%,-13.0%,2.7%,0.82µM*,?
CC(C)CNC(=O)c1ccccc1N(Cc1ccccc1)S(C)(=O)=O,-0.3%,-18.7%,-8.1%,11.6µM*,1.5%
CC[C@]12c3[nH]c4ccc(OC)cc4c3CCN1C(=O)C(CC(=O)NCc1cccc(C(F)(F)F)c1)C[C@@H]2C(=O)N1CCN(C(=O)c2ccco2)CC1 (stereo not given in full),·,·,-11.7%,5.3%,-0.6%
O=c1[nH]c(N/N=C\c2ccc(F)cc2)nc2ccccc12,-25.1%,10µM*,?,-4.0%,-1.1%
O=C(CNC(=O)c1ccc(Br)cc1)c1ccc(Br)cc1,-0.3%,39.9%,6.2%,2.0%,-5.2%
O=C(CCCc1ccccc1)Nc1cccc2c1CCCC2,-26.0%,-15.6%,7.3%,1.3%,-2.2%
Cc1nc2c(O)c3c(c(O)c2nc1C)C1C=CC3CC1,·,·,·,3.26µM*,5.17µM*
Cc1ccc(C(=O)N/N=C\c2ccc[nH]2)cn1,-1.2%,?,?,-0.5%,14.8%
O=C(Nc1cccc(/C=C/c2nc3ccccc3c(=O)[nH]2)c1)c1ccccc1Cl,-0.9%,19.7%,?,?,?
CCOc1ccc(NC(=S)N(CCOC)C(C)c2ccco2)cc1 (stereo not given),?,8.91µM*,-13.6%,-12.4%,1.4%
CCN(CC)c1ccc(/C=N/Nc2nc3ccccc3[nH]2)cc1,3.98µM*,3.16µM*,?,20.6µM*,9.2µM*
COCCNc1nc2sc3c(c2c(=O)n1Cc1ccco1)CCCCC3,-8.6%,?,?,-9.5%,8.2µM*
CC(C)COc1ccc(CNC(=S)Nc2ccccc2)cc1Cl,12.6µM*,5.01µM*,-26.8%,?,?
CCc1ccccc1NC(=S)N(CCOC)C(C)c1ccco1 (stereo not given),-5.4%,12.6µM*,-5.2%,4.5%,8.4%
